# Measured values from the supplement of paper PMC6555819.
# What was measured:
# Experiment in all cases: PBM binding z-score (relative to random genomic background probes); higher = stronger binding; sequences stand for … in GC…GCGATTGACAGCGTAGAATGAAGG
# [1] = test system: FXR:RXRa (NR concentration 270 nM, RXRa partner concentration 90 nM)
# Summary of the method: (§1)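 Regression normalization was applied to scanned fluorescence from custom Agilent 4×180K protein-binding microarrays. Before scanning, arrays were incubated 1 h with ligand-free nuclear receptor dimers, and binding was detected with antibodies against each partner (one per run). Binding z-scores use the random background probes as reference.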
# [2] = test system: LXRa:RXRa (NR concentration 270 nM, RXRa partner concentration 90 nM)
# Summary of the method: as §1
# [3] = test system: LXRa homodimer (NR concentration 270 nM)
# Summary of the method: as §1
# [4] = test system: LXRb:RXRa (NR concentration 270 nM, RXRa partner concentration 90 nM)
# Summary of the method: as §1
# [5] = test system: LXRb homodimer (NR concentration 270 nM)
# Summary of the method: as §1
# [6] = test system: PPARa:RXRa (NR concentration 270 nM, RXRa partner concentration 90 nM)
# Summary of the method: as §1
# [7] = test system: PPARg:RXRa (NR concentration 180 nM, RXRa partner concentration 90 nM)
# Summary of the method: as §1
# [8] = test system: PPARg:RXRa 270nM:90nM, anti-RXR (NR concentration 270 nM, RXRa partner concentration 90 nM)
# Summary of the method: as §1
# [9] = test system: PPARg:RXRa 30nM:10nM, anti-RXR (NR concentration 30 nM, RXRa partner concentration 10 nM)
# Summary of the method: as §1
# [10] = test system: PPARg:RXRa 90nM:30nM, anti-RXR (NR concentration 90 nM, RXRa partner concentration 30 nM)
# Summary of the method: as §1
# [11] = test system: PPARg:RXRa DBDmut IVT, anti-RXR (DBD mutation: RXRa K156A/R161A, NR concentration 270 nM, RXRa partner concentration 90 nM)
# Summary of the method: as §1
# [12] = test system: PPARg:RXRa IVT, anti-PPARg (NR concentration 270 nM, RXRa partner concentration 90 nM)
# Summary of the method: as §1
# [13] = test system: PPARg DBDmut:RXRa IVT, anti-PPARg (DBD mutation: PPARg1 K132A/R137A, NR concentration 270 nM, RXRa partner concentration 90 nM)
# Summary of the method: as §1
# [14] = test system: PPARg DBDmut IVT, anti-PPARg (DBD mutation: PPARg1 K132A/R137A, NR concentration 270 nM)
# Summary of the method: as §1
# [15] = test system: PPARg homodimer (NR concentration 180 nM)
# Summary of the method: as §1
# [16] = test system: PXR:RXRa (NR concentration 270 nM, RXRa partner concentration 90 nM)
# Summary of the method: as §1
# [17] = test system: PXR homodimer (NR concentration 270 nM)
# Summary of the method: as §1
# [18] = test system: RARa:RXR (NR concentration 270 nM, RXRa partner concentration 90 nM)
# Summary of the method: as §1
# [19] = test system: RARa homodimer (NR concentration 270 nM)
# Summary of the method: as §1
# [20] = test system: RARb:RXRa (NR concentration 270 nM, RXRa partner concentration 90 nM)
# Summary of the method: as §1
Sequence,PBM binding z-score [1],PBM binding z-score [2],PBM binding z-score [3],PBM binding z-score [4],PBM binding z-score [5],PBM binding z-score [6],PBM binding z-score [7],PBM binding z-score [8],PBM binding z-score [9],PBM binding z-score [10],PBM binding z-score [11],PBM binding z-score [12],PBM binding z-score [13],PBM binding z-score [14],PBM binding z-score [15],PBM binding z-score [16],PBM binding z-score [17],PBM binding z-score [18],PBM binding z-score [19],PBM binding z-score [20]
GATACAGGGTCTGCTAGAGGCCAGAGTATGGAAA,-0.351,-0.359,-0.605,-0.772,-0.649,-0.759,0.108,-0.444,-0.281,-0.382,-0.826,-0.333,-1.05,-1.35,-0.406,-0.54,-0.558,-0.523,-0.148,0.305
CCTTACGGGTCACTCCAGGTTATAGGATCGGAGT,4.94,7.84,1.93,5.04,-0.0329,4.39,3.38,3.76,1.12,2.6,2.49,4,0.265,0.385,1.86,5.21,0.588,4.1,0.817,3.8
CGTATTAGTTGACCATAAGGGCAACCGAAGCTCG,0.6,0.437,0.259,0.258,0.134,0.617,0.684,0.523,-0.0743,0.805,0.0759,0.784,0.0678,-0.147,1.44,0.388,0.0683,0.881,0.774,1.26
GCTGCTAGGTCAGGTTGGTCAGCTATCGGGTACG,1.38,0.811,-0.13,0.574,-0.138,1.42,0.304,1.19,-0.614,0.562,2.93,2.58,-0.776,-0.675,1.22,0.328,-0.458,0.73,-0.348,3.46
CGAACTAGCTCATCCAGGACAGTGAATACATTGA,-0.123,-0.399,0.0441,-0.293,-0.166,-0.4,0.522,-0.572,0.105,0.154,0.221,-0.126,-0.227,0.607,0.205,-0.344,0.167,-0.0855,-0.0939,-0.208
GCTGCTATGTCAGGTTGGTCAGCTAACGGGTACG,-0.0269,-0.171,-0.277,-0.513,-0.58,-0.327,-0.164,-0.401,-0.739,-0.312,0.218,-0.36,-0.641,-1.12,-0.452,-0.319,-0.426,-0.149,-0.632,0.458
ATCGAAAGGTCGAAGATGAGTATACCCACCCGAA,3.83,3.21,0.43,2.41,0.732,4,2.52,2.37,1.04,1.8,-0.341,1.22,0.714,0.471,1.15,1.97,0.241,2.66,0.939,3.69
ACTAGCACGCCAAGTTTGGGTCACTCAAACAAAG,0.0024,-0.138,-0.715,0.642,-0.337,1.17,-0.0065,-0.00833,-0.577,-0.34,-0.764,0.325,-0.643,-0.578,0.00723,0.524,-0.537,0.981,-0.534,1
TCTTGTAGACCAGCAGGTTAAGAAAGCTGGCCAA,0.124,0.0452,-0.542,0.0973,-0.717,0.558,-0.5,1.27,2.61,1.96,1.63,0.1,-1.37,-0.977,-0.0673,0.0995,-0.534,0.371,-0.568,0.179
ACTTACGGGTCAACGAGGTTTTAGCACGCGTATA,6.78,4.29,0.188,3.9,0.561,5.92,5.23,4.84,1.94,3.95,3.23,3.96,0.283,0.441,2.07,4.02,-0.016,4.35,0.666,4.07
ATCTCTAGGTTACAAGTTCAGTGAAAGAGAGGAC,1.64,2.33,1.68,1.55,1.77,2.51,2.72,3.25,1.77,2.97,4.27,4.41,1.99,3.28,2.22,2.38,2.41,2.03,1.88,2.69
ACAGACTGGTGATGAAGGTAACTCAGGCTATCAT,-0.533,-0.452,-0.433,-0.663,-0.582,-0.594,0.512,0.104,-0.179,-0.158,-0.615,-0.401,0.194,-0.143,-0.6,-0.651,-0.0629,-0.424,0.115,-0.396
CCTACTGGGCCAAGGTCATTGAACAGTCAAAGCA,3.08,3.2,0.814,3,-0.34,4.19,4.25,4.55,1.68,3.73,3.68,4.69,-0.3,-0.825,1.5,3.32,0.99,3.5,-0.309,3.5
TCGAATAGGTTACCAATGGGGCATTCAGCTTTCT,0.65,2.61,-0.377,2,-0.392,1.87,0.255,1.75,2.94,2.43,2.41,1.12,0.24,-0.411,0.402,0.725,0.0437,0.908,0.281,1.57
ATCTCTACGTAACCAAGTTCAGTGAATGCCGAAC,0.0268,0.0264,0.728,0.389,1.1,0.166,0.223,0.137,0.163,0.36,-0.22,0.0113,0.854,0.806,0.739,1.29,1.4,0.427,0.401,0.836
